# Screens: PubChem, several laboratories
# ERa SRC1 pot = enhancers of ERα–SRC-1 coactivator binding, primary screen, biochemical, TR-FRET, ERα LBD, low estradiol | Estrogen receptor (Homo sapiens), P03372 | TR-FRET ERalpha-LBD/SRC-Cy5 coactivator binding, 2 h; 100 = basal binding, no effect | coactivator binding (% of control), % at 25.6 µM | 1.3% of 86,000 active | AID 639, 2007; in the data active = activity above about 200%;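 also: binding measured in presence of low estradiol as agonist stimulus; 0% = peptide alone without receptor and 100% = receptor with peptide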
# F-actin modifier = modifiers of F-actin cytoskeleton organization, primary screen, imaging, HUVEC, phalloidin staining, high-content imaging | HUVEC TNFa F-actin phalloidin imaging | inhibition, % at 2 µM | 0.18% of 91,000 active | AID 836, 2007;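 active = inhibition above the batch mean plus 3 SD and confirmed as a hit by visual image inspection, cut at about 30% in these data, passing the limit was not always enough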
# Candida biofilm = clotrimazole potentiators killing Candida biofilms, primary screen, with clotrimazole, Alamar Blue; C. albicans biofilm + clotrimazole; 0.14% of 85,000 active; inhibition, % at 6 µM; AID 834, 2007;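 active = inhibition above 20%; inactive = inhibition below 20%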;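 also: preformed 24 hr biofilms exposed to compound for 48 hr; 0% = biofilm without compound and 100% = blank killed by clotrimazole plus chlorhexidine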
# E-sel TNF inh = E-selectin induction blockers in HUVEC – imaging, immunofluorescence, high content, primary screen; inhibition, % at 2 µM; AID 1246, 2008; 0.71% of 120,000 active; HUVEC TNFa-induced E-selectin immunofluorescence;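 active = inhibition above the batch mean plus 3 SD, and confirmed as a hit on visual image review, cut at about 43% in these data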;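 also: 0% = TNF-stimulated DMSO wells and 100% = unstimulated control wells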
# ERb coact inh = inhibitors of ERβ-SRC1 coactivator interaction, primary screen, biochemical, TR-FRET, ERβ LBD, SRC-1 peptide; Estrogen receptor beta (Homo sapiens), Q92731; TR-FRET ER-beta LBD / SRC1-Cy5 peptide binding; receptor agonist-loaded with 1 µM estradiol; inhibition, % at 25.6 µM; 1.3% of 86,000 active;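 active = compounds whose percent inhibition of the receptor-coactivator binding signal exceeds about 50% in the single-dose screen, limit read from the data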;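 also: 0% = receptor plus peptide wells without compound and 100% = peptide-only wells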
# Target sequence (Q92731 whole entry, looked up, the tested form may be a part): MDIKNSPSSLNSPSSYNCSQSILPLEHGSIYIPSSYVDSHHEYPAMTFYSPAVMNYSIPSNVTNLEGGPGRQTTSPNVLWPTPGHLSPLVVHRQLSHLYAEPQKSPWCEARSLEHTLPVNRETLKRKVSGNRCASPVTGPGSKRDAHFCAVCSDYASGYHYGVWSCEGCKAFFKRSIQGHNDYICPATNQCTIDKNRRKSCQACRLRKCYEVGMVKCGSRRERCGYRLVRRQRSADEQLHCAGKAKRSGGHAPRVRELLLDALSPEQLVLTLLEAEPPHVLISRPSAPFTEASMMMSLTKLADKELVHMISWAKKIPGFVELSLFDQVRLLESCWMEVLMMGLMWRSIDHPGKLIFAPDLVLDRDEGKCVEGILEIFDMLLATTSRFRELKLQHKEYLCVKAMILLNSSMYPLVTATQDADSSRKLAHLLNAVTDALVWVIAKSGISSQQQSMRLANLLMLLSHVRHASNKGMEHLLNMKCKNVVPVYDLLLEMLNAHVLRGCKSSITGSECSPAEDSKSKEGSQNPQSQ
# ERa coact inh = ERα–SRC-1 coactivator interaction inhibitors, primary screen, biochemical, TR-FRET, ERα LBD, estradiol-bound. 1.7% of 86,000 active. AID 629, 2007. TR-FRET ER-alpha LBD / SRC-1 peptide. inhibition, % at 25.6 µM; in the data active = inhibition above about 50%;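 also: 0% = receptor plus peptide control and 100% = peptide only without receptor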
# * hit, by the source's call; · = not tested or not shown; [ ] = remark or other dose. Most compounds without a hit are left out; they make up all but 2.9% or so of the library.
SMILES,ERa SRC1 pot,F-actin modifier,Candida biofilm,E-sel TNF inh,ERb coact inh,ERa coact inh
Nc1nnc(-c2ccco2)s1,90,·,8,·,18,6
CCN(c1ccccc1)S(=O)(=O)c1ccc2[nH]cc(C(=O)NCCOC)c(=O)c2c1,46,17,5,-15,22,50*
Cc1cc(SCc2cc(=O)[nH]c3ccccc23)nc2ccccc12,196,-2,6,64*,16,15
O=C(Nc1ccccc1N1CCOCC1)c1cc(-c2ccco2)nc2ccccc12,40,-4,11,16,79*,87*[fluorescence artefact?]
COc1cccc(NC(=O)c2nnn(Cc3ccc(Br)cc3F)c2N)c1,270*,·,4,-35,-24,-3
COc1ccccc1/C=c1\sc2nc(-c3ccccc3OC)nn2c1=O,·,8,·,9,·,·
CC(C)NCc1c(O)c(Br)cc2oc3c(c12)CCCC3,110,-48,1,-7,-11,3
CC(=O)c1cccc(NC(=O)CSc2nnc(-c3ccc(S(=O)(=O)N4CCCC4)cc3)o2)c1,261*,-18,3,·,-8,-21
COc1ccccc1/C=C/C(=O)OCC(=O)Nc1cc(C(F)(F)F)ccc1N1CCOCC1,·,·,·,23,·,·
CC1CCC2(CC1)NC(=S)N(c1ccccc1)N2 (stereo not given),87,22,83*,6,-4,-4
O=C1c2oc3ccccc3c(=O)c2C(c2cccc(F)c2)N1CCCO (stereo not given),100,67*,10,2,3,4
CCOC(=O)CSc1nnc(CNc2cccc(Cl)c2)n1C,117,-4,6,6,-4,0
O=C(OCc1nnc(-c2ccccc2)o1)c1ccc(S(=O)(=O)NCc2ccco2)cc1,110,6,6,-28,49,53*[fluorescence artefact?]
S=c1[nH]nc(-c2ccc3ccccc3n2)o1,471*[fluorescence artefact?],12,6,6,-2,0
Nn1c(CN2CCCCC2)nc2ccccc2c1=O,116,-9,5,51*,-5,0
C=CCn1c(SCC(=O)Nc2ccc(-c3nc4ccc(C)cc4s3)cc2)nnc1-c1ccccc1,·,·,·,16,·,·
CCCn1c(=N)c(C(=O)NCc2ccc3c(c2)OCO3)cc2c(=O)n3cccc(C)c3nc21,26,-4,8,-1,53*[fluorescence artefact?],79*[fluorescence artefact?]
COc1ccc(OC)c(N(CC(=O)Nc2ccc3c(c2)OCCO3)S(C)(=O)=O)c1,94,·,7,-48,-3,1
COC(=O)c1ccccc1NC(=O)c1cc2ncc(Br)cn2n1,579*[fluorescence artefact?],11,0,-14,33,27
CCOc1ccc(-c2nnn(CC(=O)c3ccc4c(c3)OCCO4)n2)cc1,213*,14,2,·,-21,-11
Clc1ccc2oc(-c3ccccc3)nc2c1,102,-6,-4,-12,57*[fluorescence artefact?],-1
COc1ccc(N2CSC3=C(C#N)C(c4cc(OC)c(OC)cc4OC)CC(=O)N3C2)c(OC)c1 (stereo not given),101,3,6,8,-10,55*[fluorescence artefact?]
CC(C)(C)NC(=O)CN(Cc1ccc2c(c1)OCO2)C(=O)CNC(=O)c1cccs1,·,·,·,-17,·,·
Cn1c(SCC(=O)NC(=O)NCc2ccco2)nnc1-c1ccccc1,142,27,-1,2,52*[fluorescence artefact?],59*[fluorescence artefact?]
COc1ccc(CCNC(=O)Cn2cc(C(F)(F)F)cc(Cl)c2=O)cc1OC,·,·,·,31,·,·
SMILES,ERa SRC1 pot,F-actin modifier,Candida biofilm,E-sel TNF inh,ERb coact inh,ERa coact inh
COc1ccccc1NC(=O)CC(=O)CSc1nnc(-c2ccc(C)cc2)n1C,88,19,1,32,-14,-16
O=C(Nc1cccc(C(F)(F)F)c1)C1CCCN(S(=O)(=O)c2cnc[nH]2)C1 (stereo not given),111,28,0,6,-13,-3
CCc1cc2cc(C(=O)Nc3ccc(F)cc3)sc2s1,308*[fluorescence artefact?],9,12,-15,49,37
COc1cccc(C(=O)Nc2ccc(-c3nc4ccccc4o3)c(O)c2)c1,150,2,2,·,36,60*[fluorescence artefact?]
CCn1c(=O)n(CC(=O)Nc2ccc(F)cc2)c(=O)c2ccccc21,·,·,·,16,·,·
CCOC(=O)c1cccc(NC(=O)C2(S(=O)(=O)c3ccc(Cl)cc3)CC2)c1,·,·,·,11,·,·
CC(=O)Nc1ccc(C(=O)CSc2nnc3scc(-c4ccccc4)n23)cc1,232*[fluorescence artefact?],7,10,·,17,41
Cc1cc(-c2cc(-c3ccc(Cl)cc3)nc(N)c2C#N)co1,50,36,-3,-24,28,51*[fluorescence artefact?]
COc1ccc(NC(=O)CC(Cc2ccccc2)C(=O)O)cc1 (stereo not given),105,-44,10,-1,5,3
O=C(Nc1ccccc1N1CCOCC1)c1ccc(Cl)nc1,·,·,·,88*,·,·
O=C(Cc1cccs1)Nc1ccc(S(=O)(=O)N2CCCCC2)cc1,18,19,1,-11,84*,96*[fluorescence artefact?]
Cc1nnc(N2C(=O)c3oc4ccccc4c(=O)c3C2c2ccco2)s1 (stereo not given),58,·,6,-21,62*[fluorescence artefact?],50
COC(=O)c1c(NC(=O)C2COc3ccccc3O2)sc2c1CCN(Cc1ccccc1)C2 (stereo not given),·,·,·,63*,·,·
COc1ccccc1N1CCN(S(=O)(=O)Cc2ccccc2Cl)CC1,112,·,2,25,-20,-29
Cc1ccc(-c2nc3s/c(=C\c4ccco4)c(=O)n3n2)cc1,23,24,4,·,58*,96*[fluorescence artefact?]
CC(C)(C)c1ccc(OCCCNCc2ccccc2)cc1,·,·,·,95*,·,·
Cc1cc(C)c(C2=NOC3C4CCC(C4)C23)c(C)c1 (stereo not given),·,·,·,16,·,·
CC(=O)N1CCN(S(=O)(=O)c2ccc(S(=O)(=O)NCC(C)C)cc2)CC1,135,16,6,-40,-15,-4
CCc1nc(SCC(=O)Nc2nccs2)c2oc3ccccc3c2n1,138,·,1,-12,42,56*[fluorescence artefact?]
Cc1nn(-c2ccc(F)cc2)c(Cl)c1/C=C(\CC(=O)O)c1nc2ccccc2s1,101,9,-2,-14,9,9
O=C(COC(=O)CCc1ccc(S(=O)(=O)N2CCOCC2)cc1)NC(=O)NC1CCCCC1,·,·,·,24,·,·
COc1ccc(Cn2c(-c3ccc(C)cc3)nc3c(c(=O)c4ccccc4n3C)c2=O)cc1,·,·,·,19,·,·
COc1ccc(NC(=O)c2cc(Cl)ccc2NC(=O)c2ccco2)c(OC)c1,217*[fluorescence artefact?],9,5,-6,10,16
CC(=O)N1CCC(N(CCN2CCOCC2)C(=S)Nc2ccc(C)c(C)c2)CC1,·,·,·,6,·,·
CCOC(=O)CC1=C(C(=O)OCC)C(c2cccs2)C(C#N)=C(N)O1 (stereo not given),91,8,4,9,-2,93*[fluorescence artefact?]
CC(C)CCNC(=O)COc1ccc2c(c1)C(=O)CC(C)(C)O2,107,·,5,23,-6,-2
